Measurements published in PubChem BioAssay (NCI).
About 83,000 compounds went through this panel and 20% of them were active in at least one assay; those are over-represented in the sample as a whole.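 Treatment: one concentration, 48 hours, 96-well format. Scoring: percent growth, with anything below 10 considered active.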 Activity calls are given as the source filed them.

system: SF-539 CNS; assay: NCI-60 one-dose screen, 48 h (100 = growth as untreated, 0 = no growth, -100 = all killed); details: 10 µM unless noted

Compound | growth
CC1(C)N=C(N)N=C(N)N1c1ccc(OCCCNC(=O)Nc2ccc(S(=O)(=O)F)cc2)c(Cl)c1 | 16.5% (inactive)
O=C(CN1CCN(C(=O)c2ccco2)CC1)Nc1ccc(Cl)cc1C(=O)c1ccccc1Cl | 99.8% (inactive)
Cc1cc(N(CCCl)CCCl)ccc1C=Nc1ccccc1-c1ccccc1 | 61.7% (inactive)
Cn1cc(-c2csc(-c3cn(CCN4CCOCC4)c4ccccc34)n2)c2cccnc21 | 73.2% (inactive)
CCOC(=O)[C@@H](C)C[C@H](Cc1ccccc1)NC(=O)c1csc([C@@H](C[C@H](C(C)C)N(C)C(=O)[C@H](CC)NC(=O)[C@H]2CCCCN2C)OC(C)=O)n1 | -9.33% (active)
ClC1=C(Cl)C(Cl)(C2(Cl)C(Cl)=C(Cl)C(Cl)=C2Cl)C(Cl)=C1Cl | -59% (active)
O=C([O][Hg][CH2]C1OCCOC1[CH2][Hg][O]C(=O)c1ccccc1)c1ccccc1 (stereo not drawn) | 79.8% (inactive)
COc1ccc([As]=[As]c2ccc(OC)c(NCS(=O)(=O)O)c2)cc1NCS(=O)(=O)O (stereo not drawn) | 2.54% (active)
[Cl][Hg][n]1c(-c2ccco2)nc2ccccc21 | 99.3% (inactive)
CCC[CH2][Sn]([CH2]CCC)([CH2]CCC)[O]c1ccc(Cl)cc1Cl | -83.4% (active)
NC(CCl)CCl | 95.1% (inactive)
CN1CCC(c2c[nH]c3ccccc23)C1 (stereo not drawn) | 127% (inactive)
CCCCCCCCCCCCCCCCCC1OC[C@@H](COC(=O)O[C@@H](C(=O)O[C@H]2C[C@@]3(O)[C@@H](OC(=O)c4ccccc4)[C@@H]4[C@]5(OC(C)=O)CO[C@@H]5C[C@H](O)[C@@]4(C)C(=O)[C@H](OC(C)=O)C(=C2C)C3(C)C)[C@@H](NC(=O)c2ccccc2)c2ccccc2)O1 (stereo partly drawn) | 51.9% (inactive)
CC1=C([Te]c2ccc(O)cc2)C(=O)c2ccccc2C1=O | -19.1% (active)
O=C1NC(=O)C(=Cc2cn(CCCCCCn3c4ccccc4c(=O)c4ccccc43)c3ccccc23)C(=O)N1 | 93% (inactive)
CC(C)OC(=O)[C@H](C)NP(=O)(Oc1ccccc1)C1CCCN(O)C1=O (stereo partly drawn) | 87.7% (inactive)
CCCCCCC(=O)NC1=C(N2CC2)C(=O)C(NC(=O)CCCCCC)=C(N2CC2)C1=O | 61.7% (inactive)
COc1ccc(/C=C\c2cc(OC)c(OC)c(OC)c2)cc1NS(=O)(=O)c1ccc(Cl)cc1 | 82.6% (inactive)
CC[C@H](C)[C@H](NC(=O)[C@H]1CCCCN1C)C(=O)N(C)[C@H](CC(=O)c1nc(C(=O)N[C@@H](Cc2ccccc2)C[C@H](C)C(=O)O)cs1)C(C)C | 75.8% (inactive)
C[C@]12C[C@@H](CO)[C@H](O)C[C@@H]1CC[C@@H]1[C@@H]2CC[C@]2(C)[C@@H](O)CC[C@@H]12 | 95.8% (inactive)
[Cl][Hg][c]1cc[c]([Hg][Cl])o1 | 75% (inactive)
NC(=S)c1cn(C2OC(CO)C(O)C2O)c2ncnc(N)c12 (stereo not drawn) | -53.1% (active)
COC(=O)CC[C@H](Cc1ccccc1)NC(=O)c1csc([C@@H](C[C@H](C(C)C)N(C)C(=O)[C@@H](NC(=O)[C@H]2CCCCN2C)C(C)C)OC(C)=O)n1 | 9.4% (active)
